Active and inactive are the calls of the source. Rule for the calls: active = hit-call score of the fitted dose curve at least 0.9, where 1 is the maximum; inactive = score below 0.9.
Read-out: CFLAR gene, CFLAR (gene 8837)
Assay: LTEA_HepaRG_CFLAR: Life Technologies and Expression Analysis (LTEA) Assay for CFLAR gene using HepaRG (AID 2283455)
Conditions: mRNA level, 48 h; actives raise or lower the signal
Description: LTEA_HepaRG is a cell based, multiplexed-readout assay that uses HepaRG, a human liver cell line, with measurements taken at 48 hours after chemical dosing on a 96-well plate.LTEA_HepaRG_CFLAR is one of 102 assay component(s) measured in the LTEA HepaRG cell culture assay. It is a marker of Cell proliferation, survival, death.Data from the assay component LTEA_HepaRG_CFLAR was analyzed into 1 endpoint. This assay endpoint, LTEA_HepaRG_CFLAR, was analyzed with bidirectional fitting relative to DMSO as the negative control and baseline of activity. Using a type of inducible reporter, measures of mRNA induction for gain or loss-of-signal activity can be used to understand regulation of transcription factor activity. To generalize the intended target to other relatable targets, this assay endpoint is annotated to the cell cycle intended target family, where the subfamily is Cell proliferation, survival, death.
A total of 1060 chemcials from the ToxCast library were tested in eight-point concentration-response experiments. Cell culture and cytotoxicity assays were conducted at Thermo Fisher Scientific's Custom Services facility (Madison, WI). A single lot of human HepaRG cells (Thermo Fisher Scientific, Frederick, MD) was used for the cell culture experiments. 96-well format collagen type I coated plates of human HepaRG cells were prepared using established methods. Briefly, cryopreserved HepaRG cells were thawed, plated at a density of approximately 100,000 cells/well in HepaRG Thaw, Plate, and General Purpose media (HPRG770, Thermo Fisher Scientific), and incubated for 48 hours. 0.5% DMSO was selected as vehicle control to balance the requisite need of DMSO in HepaRG cultures to maintain differentiation (for example, baseline metabolism, proportions of hepatocytes vs. cholangiocytes), while enabling further hepatic receptor pathway activation (for example, PXR and CAR) in response to chemical exposure. 48 hours after plating, the culture medium was replaced with HepaRG Serum-Free Incudtion Media. Cells were exposed to each test chemical in duplicate and maintained in CO2 incubators for another 48 hours. Chemical plates were thawed to room temperature and 200x concentrations of treatment groups were prepared. 8-point conentration-reponse curves were made with the highest exposure at 100 uM, followed by half-log dilutions, all in 0.5% DMSO. Each test plate contained variouse controls, induction positive controls (1mM phenobarbital), cytotoxicity positive controls ([…] aflatoxin B1), vehicle controls (0.5% DMSO), and total lysis controls (0.5% DMSO). Cell morphology images were taken using an Essen IncuCyte FLR automated microscope, with six 96-well plates imaged in about 24 minutes. Images were captured and exported and JPEG files. Spent culture media was transfered to black-well plates for the LDH assay, and remaining media was sorted at -80 C for later use. Cells were treated with RLT buffer and frozen until shipped for gene expression analysis. Total RNA was isolated from the cell suspension in 75 uL of Buffer RLT (Qiagen, Germantown, MD 20874) by Quintiles/Expression Analysis (Durham, NC) using a custom isolation procedure. Total RNA from each plate well was transferred to a preamplification plate. Fluidigm's 96.96 Dynamic ArrayTM (Fluidigm, Amsterdam, the Netherlands) technology was used for gene expression analyses by quantitative reverse transcription polymerase chain reaction (qRT-PCR, performed by Quintiles/Expression Analysis, Durham, NC)89. Standard TaqManTM Assays (Applied Biosystems/ThermoFisher Scientific, Foster City, CA) were used to assess the expression of 93 genes selected based on their selectivity and sensitivity to important hepatic receptors known to be modulated by environmental chemicals; importance in human hepatocyte functionality; and hepatotoxicity. […]

How did the AC50 turn out when `O=[N+]([O-])c1ccc(O)c([N+](=O)[O-])c1` was run?
The AC50 was 13.2 µM (active).

With `C=C(C)C(=O)[O][Sn]([CH2]CCC)([CH2]CCC)[CH2]CCC` as the molecule, how does the AC50 read?
The AC50 was 4.03 µM (active).

With `O=c1[nH]c(=O)[nH]c(=O)[nH]1` as the molecule, how does the outcome read?
Its outcome is “inactive”.

For `C[C@@H]1C[C@@H]([C@H](O)CC2CC(=O)NC(=O)C2)C(=O)[C@@H](C)C1`, which AC50 is on record?
The AC50 was 13.4 µM (active).

With `COc1cc(-c2ccc(N)c(OC)c2)ccc1N` as the molecule, how does the outcome read?
Its outcome is “inactive”.

`Cc1ccccc1N` was tested. Which outcome did it give?
Its outcome is “inactive”.

Which outcome does the source give for `CCC(C)(C)c1ccc(O)c(C(C)(C)CC)c1` here?
The outcome was “inactive”.

Which outcome does the source give for `O=C(O)C(Cl)(Cl)Cl` here?
The outcome was “inactive”.

With `CC12CC1(C)C(=O)N(c1cc(Cl)cc(Cl)c1)C2=O` (stereo unspecified) as the molecule, how does the outcome read?
The outcome was “inactive”.

For `Cn1sc(Cl)cc1=O`, which outcome is on record?
The outcome was “inactive”.

`ClC1(Cl)C2(Cl)C3(Cl)C4(Cl)C(Cl)(Cl)C5(Cl)C3(Cl)C1(Cl)C5(Cl)C24Cl` (stereo unspecified) was tested. Which outcome did it give?
Its outcome is “inactive”.

For `CCN1CCC2(CC1)COc1cc3c(cc12)N(C(=O)c1ccc(-c2ccc(-c4nnc(C)o4)cc2C)cc1)CC3`, which AC50 is on record?
Its AC50 is 29.2 µM (active).

With `CC(=O)[O][Hg][c]1ccccc1` as the molecule, how does the AC50 read?
The AC50 was 16.8 µM (active).

For `O=C(Nc1ccc2[nH]ccc2c1)c1cc2cc(F)ccc2n1Cc1cccc(F)c1`, which outcome is on record?
The outcome was “inactive”.

`CCOP(=S)(OCC)SCSP(=S)(OCC)OCC` was tested. Which outcome did it give?
The outcome was “inactive”.

`CC(C)(C)CC(C)(C)c1ccc(O)cc1` was tested. Which outcome did it give?
Its outcome is “inactive”.

`O=C1C2(Cl)C3(Cl)C4(Cl)C(Cl)(Cl)C5(Cl)C3(Cl)C1(Cl)C5(Cl)C24Cl` (stereo unspecified) was tested. Which outcome did it give?
The outcome was “inactive”.

`CC(C)(c1ccccc1)c1ccc(O)c(C(C)(C)c2ccccc2)c1` was tested. Which outcome did it give?
Its outcome is “inactive”.

Which outcome does the source give for `Oc1cccc2cccnc12` here?
The outcome was “inactive”.

For `CCOP(=S)(OCC)Oc1nc(Cl)c(Cl)cc1Cl`, which outcome is on record?
Its outcome is “inactive”.

How did the outcome turn out when `CC(C)(C)c1cc(O)ccc1O` was run?
The outcome was “inactive”.

How did the outcome turn out when `O=C(O)C(F)(F)C(F)(F)C(F)(F)C(F)(F)C(F)(F)C(F)(F)C(F)(F)C(F)(F)C(F)(F)C(F)(F)F` was run?
The outcome was “inactive”.

With `CN(C)N=O` as the molecule, how does the outcome read?
The outcome was “inactive”.

For `CCCCCCCCc1ccc(O)cc1`, which outcome is on record?
Its outcome is “inactive”.

`NC(=O)O` was tested. Which outcome did it give?
The outcome was “inactive”.

`ClCC(Cl)CCl` was tested. Which outcome did it give?
Its outcome is “inactive”.

With `CC(C)(OO)c1ccccc1` as the molecule, how does the outcome read?
The outcome was “inactive”.

For `C=CC(=O)OCCCCCC(C)C`, which outcome is on record?
The outcome was “inactive”.

How did the outcome turn out when `O=C(O)C(F)(F)C(F)(F)C(F)(F)C(F)(F)C(F)(F)C(F)(F)F` was run?
Its outcome is “inactive”.

`CCC(=O)C(CC(C)N(C)C)(c1ccccc1)c1ccccc1` (stereo unspecified) was tested. Which outcome did it give?
The outcome was “inactive”.

`C[C@]12CCC(=O)C[C@@H]1CC[C@@H]1[C@@H]2CC[C@]2(C)[C@@H](O)CC[C@@H]12` was tested. Which outcome did it give?
Its outcome is “inactive”.
